Test results reported in PubChem BioAssay (Tox21).
Unmarked numbers belong to inactive results. Inconclusive results are not listed. A call without a number means that no potency is given here. Activity calls are given as the source filed them. Unless noted, calls come from the whole dose curve; as a rule, active = well fitted curve in the direction sought with a large enough effect in the repeat runs; inconclusive = weak or mixed curves; inactive = no such curve, though single readings can be large; an effect the other way counts as inactive or inconclusive.

Tests used:
[1] = qHTS assay to identify small molecule agonists of the androgen receptor (AR) signaling pathway in the presence of an antagonist - cell viability counter screen (AID 1259379); note: nearly all actives have a fitted effect of over 25% in size; note: potency is the fitted concentration of half-maximal effect
Outline: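 Each compound was tested at 15 concentrations on MDA-kb2 cells in the presence of 3.0uM nilutamide. Viability was measured by CellTiter-Fluor fluorescence after a 16 hr incubation at 37C in a CO2-free atmosphere.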

[2] = qHTS assay to identify small molecule agonists of the estrogen receptor beta (ER-beta) signaling pathway - cell viability counter screen (AID 1259380); note: nearly all actives have a fitted effect of over 30% in size; note: potency is the fitted concentration of half-maximal effect
Outline: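 Compounds dissolved in DMSO were pin-transferred onto ER-beta-UAS-bla HEK293T cells that had settled 6 hr, and exposure ran 16 hr at 37C. Following the reporter read, CellTiter-Glo luminescence after 30 min at room temperature indicated cytotoxicity.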

[3] = target: Androgen receptor (Homo sapiens) (UniProt P10275); test: qHTS assay to identify small molecule agonists of the androgen receptor (AR) signaling pathway in the presence of an antagonist (AID 1259381; calls by dose curve; note: nearly all actives have a fitted effect of over 15% in size)
Androgen receptor (Homo sapiens), sequence (P10275 whole entry, looked up): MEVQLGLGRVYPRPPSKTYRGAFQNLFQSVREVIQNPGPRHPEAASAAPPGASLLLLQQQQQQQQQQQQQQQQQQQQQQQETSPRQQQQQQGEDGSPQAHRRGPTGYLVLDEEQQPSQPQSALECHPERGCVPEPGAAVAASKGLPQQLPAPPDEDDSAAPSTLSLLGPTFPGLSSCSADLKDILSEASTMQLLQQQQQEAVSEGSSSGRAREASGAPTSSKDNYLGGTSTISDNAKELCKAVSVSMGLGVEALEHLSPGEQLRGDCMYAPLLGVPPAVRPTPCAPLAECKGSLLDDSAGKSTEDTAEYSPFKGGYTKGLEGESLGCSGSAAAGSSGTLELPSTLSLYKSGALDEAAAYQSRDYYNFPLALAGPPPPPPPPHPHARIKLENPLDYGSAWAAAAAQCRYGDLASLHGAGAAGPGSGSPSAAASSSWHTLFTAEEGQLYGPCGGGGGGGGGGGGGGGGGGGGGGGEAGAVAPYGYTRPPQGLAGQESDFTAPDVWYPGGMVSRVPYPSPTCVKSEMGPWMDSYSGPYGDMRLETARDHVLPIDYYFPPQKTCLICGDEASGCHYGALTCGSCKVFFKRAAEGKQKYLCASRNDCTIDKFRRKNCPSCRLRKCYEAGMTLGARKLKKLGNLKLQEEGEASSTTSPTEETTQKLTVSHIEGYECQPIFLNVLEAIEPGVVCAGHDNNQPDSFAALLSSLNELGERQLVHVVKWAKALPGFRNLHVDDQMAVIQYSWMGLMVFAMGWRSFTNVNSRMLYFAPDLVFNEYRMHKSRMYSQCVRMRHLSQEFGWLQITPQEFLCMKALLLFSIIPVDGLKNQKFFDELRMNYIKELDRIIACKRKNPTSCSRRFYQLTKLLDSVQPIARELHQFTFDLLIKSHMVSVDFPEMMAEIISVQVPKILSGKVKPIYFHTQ
Outline: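 Plated MDA-kb2 cells (3,000/well) were pre-incubated 5hr, given nilutamide (3.0uM final) or buffer, then dosed with compounds in DMSO at 15 concentrations. Luciferase activity was quantified by luminescence after 16hr at 37C.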

[4] = qHTS assay to identify small molecule antagonists of the estrogen receptor beta (ER-beta) signaling pathway - cell viability counter screen (AID 1259382); note: nearly all actives have a fitted effect of over 55% in size; note: potency is the fitted concentration of half-maximal effect
Outline: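 CellTiter-Glo ATP luminescence measured after the LiveBLAzer read in the same wells; ER-beta-UAS-bla HEK293T cells, 16 hr compound treatment with 1nM 17-beta-estradiol agonist at 37C, 5% CO2.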

[5] = target: Estrogen receptor (Homo sapiens) (UniProt P03372); test: qHTS assay to identify small molecule agonists of the estrogen receptor alpha (ER-alpha) signaling pathway in the presence of an antagonist (AID 1259383; calls by dose curve; note: top concentration of the series differs between compounds; nearly all actives have a fitted effect of over 15% in size)
Estrogen receptor (Homo sapiens), sequence (P03372 whole entry, looked up): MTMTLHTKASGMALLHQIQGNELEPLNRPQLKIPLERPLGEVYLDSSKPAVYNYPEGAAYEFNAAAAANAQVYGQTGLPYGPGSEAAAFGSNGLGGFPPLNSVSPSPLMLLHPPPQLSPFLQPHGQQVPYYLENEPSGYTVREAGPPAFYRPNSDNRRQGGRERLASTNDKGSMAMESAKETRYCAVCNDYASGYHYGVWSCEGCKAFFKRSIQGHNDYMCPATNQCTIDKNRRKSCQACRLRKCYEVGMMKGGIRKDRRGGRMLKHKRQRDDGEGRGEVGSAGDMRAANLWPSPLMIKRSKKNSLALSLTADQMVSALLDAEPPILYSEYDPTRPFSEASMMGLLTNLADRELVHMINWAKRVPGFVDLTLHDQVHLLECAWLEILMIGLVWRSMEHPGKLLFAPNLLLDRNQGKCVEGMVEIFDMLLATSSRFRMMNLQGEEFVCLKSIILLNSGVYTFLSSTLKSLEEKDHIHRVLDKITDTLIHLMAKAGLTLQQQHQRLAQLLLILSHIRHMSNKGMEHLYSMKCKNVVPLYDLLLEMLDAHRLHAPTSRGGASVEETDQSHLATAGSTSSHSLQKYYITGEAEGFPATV
Outline: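 Luminescent ERE-luciferase reporter, VM7Luc4E2 cells (endogenous ER-alpha); 10.0nM ICI-182,780 final; 15-point compound titration; 22hr at 37C; ONE-Glo, 30min RT.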

[6] = qHTS assay to identify small molecule agonists of the estrogen receptor alpha (ER-alpha) signaling pathway in the presence of an antagonist - cell viability counter screen (AID 1259386);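 note: series mostly up to about 92 µM; cells exposed to compounds for 22 h at 37 °C before the viability read; nearly all actives have a fitted effect of over 30% in size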
Outline: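 Using estrogen-depleted VM7Luc4E2 cells, the 15-concentration compound series was applied together with 10.0nM ICI-182,780 and incubated 22hr at 37C/5% CO2. Cell viability was then scored by CellTiter-Fluor.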

[7] = target: Progesterone receptor (Homo sapiens) (UniProt P06401); test: qHTS assay to identify small molecule agonists of the progesterone receptor (PR) signaling pathway (AID 1346784; calls by dose curve; note: nearly all actives have a fitted effect of over 30% in size)
Progesterone receptor (Homo sapiens), sequence (P06401 whole entry, looked up): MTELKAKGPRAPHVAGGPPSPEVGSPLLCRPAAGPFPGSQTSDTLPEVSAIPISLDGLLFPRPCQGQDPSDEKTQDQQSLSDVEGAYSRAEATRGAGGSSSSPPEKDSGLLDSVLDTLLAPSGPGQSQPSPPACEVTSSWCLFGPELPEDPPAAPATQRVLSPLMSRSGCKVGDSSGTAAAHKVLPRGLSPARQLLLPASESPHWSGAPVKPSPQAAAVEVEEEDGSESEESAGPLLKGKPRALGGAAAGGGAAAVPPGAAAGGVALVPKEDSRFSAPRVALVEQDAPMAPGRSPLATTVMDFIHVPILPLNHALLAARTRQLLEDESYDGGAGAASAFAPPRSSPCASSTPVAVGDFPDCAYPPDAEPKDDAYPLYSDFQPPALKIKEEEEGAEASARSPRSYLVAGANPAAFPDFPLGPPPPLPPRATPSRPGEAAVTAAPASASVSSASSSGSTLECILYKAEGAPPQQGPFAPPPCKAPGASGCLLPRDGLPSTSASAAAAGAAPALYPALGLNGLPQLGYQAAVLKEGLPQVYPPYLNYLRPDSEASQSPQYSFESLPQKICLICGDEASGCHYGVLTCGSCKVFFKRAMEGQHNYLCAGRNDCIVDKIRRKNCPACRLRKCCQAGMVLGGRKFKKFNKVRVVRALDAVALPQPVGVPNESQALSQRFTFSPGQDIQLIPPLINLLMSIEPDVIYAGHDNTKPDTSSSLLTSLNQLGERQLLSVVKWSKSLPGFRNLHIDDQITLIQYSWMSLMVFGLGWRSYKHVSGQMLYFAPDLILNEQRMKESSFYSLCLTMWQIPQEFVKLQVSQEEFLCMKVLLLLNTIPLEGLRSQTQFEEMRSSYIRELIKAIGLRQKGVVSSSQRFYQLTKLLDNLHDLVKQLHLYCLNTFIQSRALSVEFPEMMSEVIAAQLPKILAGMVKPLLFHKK
Outline: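 Compounds were tested for PR agonism in HEK 293T cells bearing a beta-lactamase gene under UAS control. Treatment lasted 16 hr at 37C; signal came from fluorescence of a FRET substrate.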

[8] = target: Progesterone receptor (Homo sapiens) (UniProt P06401); test: qHTS assay to identify small molecule antagonists of the progesterone receptor (PR) signaling pathway (AID 1346795; active = well fitted inhibition curve with a large enough effect in the signal ratio in the repeat runs, not every such curve was filed as active; the % refers to the signal ratio)
Outline: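 In HEK293T cells bearing the PR-UAS-bla reporter, compound effects on promegestone-driven (1 nM) beta-lactamase expression are assessed after 16 hr using a fluorescent FRET substrate incubated 2 hr at room temperature.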

[9] = qHTS assay to identify small molecule antagonists of the progesterone receptor (PR) signaling pathway - cell viability counter screen (AID 1346798); note: nearly all actives have a fitted effect of over 50% in size; note: potency is the fitted concentration of half-maximal effect
Outline: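 Following a 4 hr attachment, PR-UAS-bla HEK293T cells in charcoal-stripped FBS medium were exposed to compounds with R5020 for 16 hr; CellTiter-Glo was added and luminescence read after 30 min at room temperature.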

[10] = qHTS assay to identify small molecule agonists of the progesterone receptor (PR) signaling pathway - cell viability counter screen (AID 1346799; calls by dose curve; note: nearly all actives have a fitted effect of over 45% in size; note: potency is the fitted concentration of half-maximal effect)
Outline: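 Here, 3,000 PR-UAS-bla HEK293T cells per well were treated with compounds for 16 hr after a 6 hr preincubation at 37C and 5% CO2; cell viability is the CellTiter-Glo luminescence signal.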

[11] = qHTS assay to identify small molecule agonists of the TGF-beta/Smad signaling pathway - cell viability counter screen (AID 1346829); note: top concentration of the series differs between compounds; nearly all actives have a fitted effect of over 45% in size
Outline: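 Same-well cytotoxicity: CellTiter-Glo added after the 2 hr room-temperature beta-lactamase substrate step, luminescence measured 30 min later; cells had 5 hr of compound at 37 C.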

[12] = qHTS assay to identify small molecule agonists of the TGF-beta/Smad signaling pathway (AID 1346859; active = well fitted activation curve with a large enough effect in the signal ratio in the repeat runs, not every such curve was filed as active; the % refers to the signal ratio; note: series mostly up to about 77 µM)
Outline: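 Each well held 4,000 SBE-bla HEK 293T cells incubated overnight before compound addition; 5 hr later the cleavable FRET substrate went on for 2 hr at room temperature, and fluorescence was read at two emissions.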

[13] = target: Thyrotropin-releasing hormone receptor (Homo sapiens) (UniProt P34981); test: qHTS assay to identify small molecule antagonists of the thyrotropin-releasing hormone receptor (TRHR) signaling pathway (AID 1346877; active = well fitted inhibition curve with a large enough effect in the repeat runs, not every such curve was filed as active; note: series mostly up to about 51 µM)
Thyrotropin-releasing hormone receptor (Homo sapiens), sequence (P34981 whole entry, looked up): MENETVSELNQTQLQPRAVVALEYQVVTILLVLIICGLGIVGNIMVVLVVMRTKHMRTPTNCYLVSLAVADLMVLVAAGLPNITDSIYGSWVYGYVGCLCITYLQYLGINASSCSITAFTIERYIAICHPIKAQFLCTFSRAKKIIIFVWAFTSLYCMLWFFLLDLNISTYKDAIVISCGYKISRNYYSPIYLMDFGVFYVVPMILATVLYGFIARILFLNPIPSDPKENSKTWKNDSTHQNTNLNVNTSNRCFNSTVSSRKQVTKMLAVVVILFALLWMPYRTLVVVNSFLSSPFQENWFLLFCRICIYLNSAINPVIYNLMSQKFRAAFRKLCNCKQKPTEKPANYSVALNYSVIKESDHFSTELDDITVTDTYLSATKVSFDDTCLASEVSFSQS
Outline: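 Calcium signal in dye-loaded TRHR/HEK293 cells; compounds added 5 min before TRH (1 nM final); fluorescence monitored 3 min at 1 s steps.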

[14] = target: Thyrotropin-releasing hormone receptor (Homo sapiens) (UniProt P34981); test: qHTS assay to identify small molecule agonists of the thyrotropin-releasing hormone receptor (TRHR) signaling pathway (AID 1346891; calls by dose curve; note: series mostly up to about 58 µM)
Outline: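 Screening of agonists relied on calcium signalling in HEK293 cells expressing human TRHR: dye loading 2 h at 37 °C preceded compound addition and a 3-min fluorescence time course.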

[15] = Human pregnane X receptor (PXR) small molecule agonists, qHTS cell viability counter screen (AID 1346977); note: nearly all actives have a fitted effect of over 50% in size; note: potency is the fitted concentration of half-maximal effect
Outline: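 Tox21 qHTS format; PXR-Luc HepG2, 2,000/well, charcoal-stripped FBS 5%. Cpd exposure 24hr. Read: CellTiter-Fluor fluorescence, multiplexed with luciferase.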

[16] = Caspase-3/7 induction in HepG2 cells by small molecules, qHTS assay (AID 1346978); note: nearly all actives have a fitted effect of over 15% in size; note: potency is the fitted concentration of half-maximal effect
Outline: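 Wild-type HepG2 cells, 2,000/well, settled 5 hr at 37 C and 5% CO2, then compound-treated for 17 hr; caspase-3/7 activity read by luminescent Caspase-Glo 3/7 after 30 min at room temperature.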

[17] = Caspase-3/7 induction in CHO-K1 cells by small molecules, qHTS cell viability counter screen (AID 1346979); note: nearly all actives have a fitted effect of over 35% in size; note: potency is the fitted concentration of half-maximal effect
Outline: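 CellTiter-Fluor viability check, qHTS format: wild-type CHO-K1, 16hr compound treatment, 1hr reagent incubation, fluorescence read.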

[18] = qHTS assay to identify small molecule agonists or antagonists of the thyroid stimulating hormone receptor (TSHR) signaling pathway - wild type cell line counter screen (AID 1259384; calls by dose curve)
Outline: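 Wild-type Hek293 cells, 800/well, 18 h at 37C, then compound with Ro20-1724 for 30 min RT. cAMP by HTRF (cAMP-d2/anti-cAMP cryptate), 1 h RT, fluorescence read. 15 concentrations, triplicates.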

[19] = target: Thyrotropin receptor (Homo sapiens) (UniProt P16473); test: qHTS assay to identify small molecule antagonists of the thyroid stimulating hormone receptor (TSHR) signaling pathway (AID 1259385; calls by dose curve; note: nearly all actives have a fitted effect of over 20% in size)
Thyrotropin receptor (Homo sapiens), sequence (P16473 whole entry, looked up): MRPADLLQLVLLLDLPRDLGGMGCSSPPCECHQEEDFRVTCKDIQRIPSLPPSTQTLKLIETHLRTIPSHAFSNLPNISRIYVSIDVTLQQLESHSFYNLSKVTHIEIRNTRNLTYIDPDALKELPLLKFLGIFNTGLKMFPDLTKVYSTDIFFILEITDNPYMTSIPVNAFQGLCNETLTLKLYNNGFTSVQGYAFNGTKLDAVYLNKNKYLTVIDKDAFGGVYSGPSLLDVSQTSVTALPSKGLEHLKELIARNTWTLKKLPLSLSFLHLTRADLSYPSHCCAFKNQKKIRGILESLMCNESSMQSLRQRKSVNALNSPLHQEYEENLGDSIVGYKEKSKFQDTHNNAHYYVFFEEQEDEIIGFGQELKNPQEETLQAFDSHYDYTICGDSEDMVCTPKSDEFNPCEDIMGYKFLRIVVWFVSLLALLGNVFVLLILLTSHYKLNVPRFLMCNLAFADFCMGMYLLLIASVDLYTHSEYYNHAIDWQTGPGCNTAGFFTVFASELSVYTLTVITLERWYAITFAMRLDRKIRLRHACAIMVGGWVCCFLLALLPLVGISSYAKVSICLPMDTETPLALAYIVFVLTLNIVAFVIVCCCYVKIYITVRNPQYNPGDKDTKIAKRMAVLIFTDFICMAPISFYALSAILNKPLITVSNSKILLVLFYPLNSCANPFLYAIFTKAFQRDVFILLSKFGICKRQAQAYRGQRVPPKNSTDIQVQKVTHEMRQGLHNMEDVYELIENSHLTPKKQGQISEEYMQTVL
Outline: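 TSHR-HEK293 cells (800/well) plated 18 h, then compounds with Ro20-1724 and TSH at 1.5 ng/mL final, 30 min at room temperature. cAMP quantified by HTRF (cAMP-d2/anti-cAMP-cryptate, 1 h); 15 concentrations in triplicate.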

[20] = qHTS assay to identify small molecule antagonists of the TGF-beta/Smad signaling pathway - cell viability counter screen (AID 1346824); note: nearly all actives have a fitted effect of over 50% in size
Outline: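 SBE-bla HEK 293T cells, incubated overnight, then compound plus 0.25 ng/mL TGF-beta1 (stock added) for 5 hr at 37 C. Viability was read in the same wells by CellTiter-Glo luminescence after 30 min at room temperature.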

SMILES | Potency [1] | Potency [2] | Potency [3] | Potency [4] | Potency [5] | Potency [6] | outcome [7] | Potency [8] | Potency [9] | Potency [10] | Potency [11] | outcome [12] | Potency [13] | Potency [14] | Potency [15] | Potency [16] | Potency [17] | Potency [18] | Potency [19] | Potency [20]
CCc1c(C)cc(N)c(CC)c1N | inactive | inactive | inactive | inactive | inactive | inactive | inactive | inactive | inactive | inactive | inactive | inactive | inactive | inactive | inactive | inactive | inactive |  |  | 
CCCCCCCCSCc1cc(C)c(O)c(CSCCCCCCCC)c1 | inactive | inactive | inactive | inactive | inactive | inactive | inactive |  | inactive | inactive | inactive | inactive | inactive | inactive | inactive | inactive | 68.6 µM (active) | inactive | inactive | inactive
CCOC(=O)[C@H](O)[C@@H](O)C(=O)OCC | inactive | inactive | inactive | inactive | inactive | inactive | inactive |  | inactive | inactive | inactive | inactive | inactive | inactive | inactive | inactive | inactive |  |  | 
CC1CCC(C(C)(C)O)CC1 (stereo not given) | inactive | inactive | inactive | inactive |  | inactive | inactive |  | inactive | inactive |  | inactive | inactive |  | inactive | inactive | inactive |  |  | inactive
Nc1ccc2c(S(=O)(=O)O)cccc2c1S(=O)(=O)O | inactive | inactive | inactive | inactive |  | inactive | inactive | inactive | inactive | inactive | inactive |  | inactive | inactive | inactive | inactive |  | inactive | inactive | 
CN(C[C@@H](CC[N+]12CCC(C3CCCCC3)(CC1)CC2)c1ccc(Cl)c(Cl)c1)C(=O)c1cc(C(F)(F)F)cc(C(F)(F)F)c1 | 68.6 µM (active) | 30.6 µM (active) | inactive | 17.2 µM (active) | inactive |  |  |  | 27.3 µM (active) | 13.7 µM (active) |  |  | inactive | inactive |  | inactive | 61.1 µM (active) | inactive | inactive | inactive
N#Cc1ccc(C/C(=N/NC(=O)Nc2ccc(OC(F)(F)F)cc2)c2cccc(C(F)(F)F)c2)cc1 | inactive | inactive | inactive | inactive | inactive | inactive | inactive |  |  | inactive |  | inactive | inactive |  | inactive | inactive |  |  | inactive | inactive
CN1CC[C@H](c2c(O)cc(O)c3c(=O)cc(-c4ccccc4Cl)oc23)[C@H](O)C1 | inactive | inactive | inactive | inactive |  | inactive |  |  |  |  | inactive |  |  |  | 0.0944 µM (active) | 0.237 µM (active) | 0.0944 µM (active) |  |  | inactive
